Source: PubChem BioAssay AID431 (Sanford-Burnham Center for Chemical Genomics, 2006)
Out of some 63,000 compounds screened, about 1,100 (1.7%) were called active. Only a selection was taken, and actives are over-represented in it overall. Measured potencies and affinities stand elsewhere. Values without a mark were called inactive.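 How the source made its calls: active means compounds whose percent cytotoxicity in the single-dose primary screen, scaled between solvent and toxic-drug controls, exceeds 50; inactive means the rest.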

test: viability loss of HPDE-C7K cells – cell-based, fluorescence, HTS, primary screen (AID 431); settings: HPDE-C7K KRASV12 cells, Alamar Blue viability, 48 h; at 10 µM; hits give high values;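 further: 0% = DMSO solvent wells and 100% = doxorubicin-treated wells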

Compared with `Oc1ccccc1Nc1nc(NCC2CCCO2)c2ccccc2n1` (stereo not drawn), `O=C(OC(C(=O)NCC1CCCO1)c1ccc(F)cc1)c1ccco1` (stereo not drawn) is lower in cytotoxicity: 12.1% for the first, -12.4% for the second.

Compared with `CC(=O)c1ccc(NC(=O)CSc2nnc(Cn3c(=O)sc4ccccc43)n2C)cc1`, `COc1ccc(NC(=O)N2CCn3c2nc2ccccc23)cc1` is lower in cytotoxicity: -1.4% for the first, -17.6% for the second.

Going from `N#Cc1ccc(CSc2nnc(-c3ccccn3)n2-c2ccccc2)cc1` to `CCOC(=O)C1CCN(c2ncnc3c2cnn3-c2ccccc2)CC1`, the cytotoxicity falls from 10.8% to 2.3%.

First: COc1cc2[nH]c(=O)n(CCCCCC(=O)NCCCN3CCC(C)CC3)c(=O)c2cc1OC
Second: N=c1c(C(=O)NC2CCCC2)cc2c(=O)n3ccccc3nc2n1CCN1CCOCC1
The cytotoxicity of the first is higher: -6.7% for the first, -8.1% for the second.

Compared with `O=C(CN1C(=O)NC2(CCCCCCC2)C1=O)N1CCOCC1`, `CCCc1nc(N2CCOCC2)c(C#N)c2c1CCCC2` is higher in cytotoxicity: -1.1% for the first, -0.6% for the second.

Going from `O=C(Cn1c(=O)oc2cc(S(=O)(=O)NCc3ccccc3)ccc21)NCc1ccco1` to `CCC(C)(C)NC(=O)C(c1ccccc1F)N(Cc1ccco1)C(=O)Cn1nnc2ccccc21` (stereo not drawn), the cytotoxicity falls from 2.7% to -4.3%.

First: CC(=O)N1CCN(c2nc(CC(C)C)c3c(c2C#N)CCC3)CC1
Second: CC(C)Cc1nc(N2CCN(C(=O)C(C)C)CC2)c(C#N)c2c1CCC2
The cytotoxicity of the first is higher: 2% for the first, -14.5% for the second.

Going from `CC1(C)Cc2c(C#N)c(N3CCOCC3)nc(Cc3ccccc3)c2CO1` to `CCc1nc(N2CCN(C(=O)c3ccccc3)CC2)c(C#N)c2c1COC(C)(C)C2`, the cytotoxicity falls from 40% to 5.9%.

Going from `CC(C)Cc1nc(N2CCCCC2)c(C#N)c2c1CCC2` to `CCc1nc(N2CCCC2)c(C#N)c2c1CCCC2`, the cytotoxicity falls from 16.1% to -11.1%.

Compared with `CCc1nc(N2CCOCC2)c(C#N)c2c1CCCC2`, `COc1cc(-c2c(C#N)c(N)nc3c2CCCC3)ccc1O` is lower in cytotoxicity: -2.9% for the first, -23.5% for the second.

First: CCCNC1=C(C)C(=O)CC1
Second: COc1ccc(CCNC(=O)C2=COCCO2)cc1
The cytotoxicity of the first is higher: 15.5% for the first, -8.1% for the second.

First: CCOc1ncccc1C(=O)OCC(=O)c1ccc[nH]1
Second: COc1ccc(/C(O)=C2/C(=O)C(=O)N(CCN(C)C)C2c2ccccn2)cc1OC (stereo not drawn)
The cytotoxicity of the first is higher: 2.7% for the first, -9.5% for the second.

Compared with `COc1ccc(OC)c(NC(=O)c2cc3n(n2)C(C(F)(F)F)CC(c2ccc4c(c2)OCO4)N3)c1` (stereo not drawn), `COc1ccccc1NC(=O)c1cc2n(n1)C(C(F)(F)F)CC(c1ccc3c(c1)OCO3)N2` (stereo not drawn) is lower in cytotoxicity: 42.4% for the first, 41.8% for the second.

Going from `O=C(Nc1cc(Cl)ccc1O)c1cc2n(n1)C(C(F)(F)F)CC(c1ccc3c(c1)OCO3)N2` (stereo not drawn) to `COc1ccc(C2CC(C(F)(F)F)n3nc(C(=O)Nc4ccc5c(c4)OCO5)cc3N2)cc1` (stereo not drawn), the cytotoxicity rises from -19.1% to -10.9%.

Going from `O=C(NCc1ccc2c(c1)OCO2)c1cc2n(n1)C(C(F)(F)F)CC(c1ccc3c(c1)OCO3)N2` (stereo not drawn) to `Cc1cc(NC(=O)c2cc3n(n2)C(C(F)(F)F)CC(c2ccc(Cl)c(Cl)c2)N3)no1` (stereo not drawn), the cytotoxicity falls from 21.6% to 14.7%.

First: CC(=O)N(c1ccc2oc(=O)sc2c1)S(=O)(=O)c1cccs1
Second: COC(=O)c1ccc(CN(c2ccc(C)cc2)S(=O)(=O)c2ccc3c(c2)OCCO3)o1
The cytotoxicity of the first is higher: 14.7% for the first, 7.1% for the second.

Compared with `COCc1[nH]nc2c1C(c1ccc(F)cc1F)C(C#N)=C(N)O2` (stereo not drawn), `COc1cccc(CN2CCNC(=O)C2CC(=O)O)c1OC` (stereo not drawn) is higher in cytotoxicity: -13.5% for the first, -4.6% for the second.

Compared with `Cc1cc(N2C(=O)C(O)=C(C(=O)c3ccco3)C2c2cccnc2)no1` (stereo not drawn), `Cn1c(C(=O)Nc2ccc3c(c2)OCCO3)cc2c(=O)n(C)c3ccccc3c21` is higher in cytotoxicity: -10.4% for the first, 48.6% for the second.

Going from `C=CCn1c(COc2cccc3ccc(C)nc23)nnc1SCC(=O)OC` to `O=C(NC1CCCCC1)C(c1ccc(F)cc1)N(Cc1ccco1)C(=O)Cn1nnc2ccccc21` (stereo not drawn), the cytotoxicity falls from 6.8% to -8.2%.

Going from `Cc1n[nH]c(C)c1S(=O)(=O)N1CCN(C(=O)c2ccco2)CC1` to `COc1cccc(N(CC(=O)NC(C)(C)C)C(=O)C2CSC(=O)C2)c1` (stereo not drawn), the cytotoxicity falls from 4% to -24.1%.

With `Oc1ccccc1-c1nc(NCC2CCCO2)c2ccccc2n1` (stereo not drawn) the cytotoxicity was 50.1% (active).
With `CCCc1nc(N2CCCC2)c(C#N)c2c1CCCC2` the cytotoxicity was 87.9% (active).
In the case of `CC(C)Cc1nc(N2CCN(C(=O)c3ccco3)CC2)c(C#N)c2c1CCC2`, the cytotoxicity was 63.2% (active).
With `CC(C)Cc1nc(N2CCOCC2)c(C#N)c2c1CCC2` the cytotoxicity was 64.8% (active).
In the case of `COc1ccc(NC(=O)c2cc3n(n2)C(C(F)(F)F)CC(c2ccc4c(c2)OCO4)N3)cc1OC` (stereo not drawn), the cytotoxicity was 69.1% (active).
With `O=C(Nc1ccc2c(c1)OCO2)c1cc2n(n1)C(C(F)(F)F)CC(c1ccccc1)N2` (stereo not drawn) the cytotoxicity was 72.7% (active).
In the case of `Cc1cccc(NC(=O)c2cc3n(n2)C(C(F)(F)F)CC(c2ccc4c(c2)OCO4)N3)c1` (stereo not drawn), the cytotoxicity was 75.8% (active).
For `O=C(NC1CCCCC1)C(c1ccccc1F)N(Cc1ccco1)C(=O)Cn1nnc2ccccc21` (stereo not drawn), the cytotoxicity was 65.1% (active).
